In PubChem BioAssay (NCATS):
Several values for one entry are separate records, joined by “and”; a condition that tells them apart may be missing. Identical values can stand only once. Records with an inconclusive call do not appear. Activity calls are given as the source filed them. The call rests on the fitted dose curve; in most records, active means well fitted curve in the direction sought with a large enough effect; inconclusive means small, poorly fitted or top-dose-only effect, or another doubt; inactive means no such curve, though single readings can be large; an effect the other way counts as inactive or inconclusive.

Columns and labels:
[1] = biological target: Cellular tumor antigen p53 (Homo sapiens) (UniProt P04637); assay: Primary qHTS for small molecule compounds that upregulate eGFP-tagged delta133p53alpha (in N-terminal) cells. (AID 2060322); conditions: NCI-H358 eGFP-delta133p53alpha fluorescence, 24 h; activation: hits give high values; further: nearly all actives have a fitted effect of over 75% in size; further: potency means the concentration at half of the fitted maximal effect;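 on activation: cells pre-induced with doxycycline then dosed without doxycycline; series mostly up to about 56 µM; 0% = DMSO vehicle and 100% = reference activator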
Cellular tumor antigen p53 (Homo sapiens), sequence (P04637 whole entry, looked up): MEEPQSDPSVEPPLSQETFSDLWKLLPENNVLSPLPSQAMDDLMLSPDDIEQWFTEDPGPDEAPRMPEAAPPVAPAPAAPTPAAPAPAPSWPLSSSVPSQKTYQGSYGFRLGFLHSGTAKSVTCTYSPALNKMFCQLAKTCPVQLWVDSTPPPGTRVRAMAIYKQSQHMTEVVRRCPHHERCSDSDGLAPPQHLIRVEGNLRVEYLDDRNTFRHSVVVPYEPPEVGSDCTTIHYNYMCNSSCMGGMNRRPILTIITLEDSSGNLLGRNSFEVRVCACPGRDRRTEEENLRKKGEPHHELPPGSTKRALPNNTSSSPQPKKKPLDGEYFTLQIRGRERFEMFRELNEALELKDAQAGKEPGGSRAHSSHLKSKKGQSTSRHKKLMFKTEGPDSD
Procedure, shortened: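 NCI-H358 cells pre-induced 24 h with 10 ng/ml doxycycline for eGFP-delta133p53alpha, plated dox-free and exposed 24 h at 37C to titrated compounds. Fixed, Hoechst-stained; gated GFP peak intensity by laser scanning cytometry, normalized to DMSO (0%) and 57.5 uM 5-azacytidine (100%).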

[2] = biological target: Aldehyde dehydrogenase, mitochondrial (Homo sapiens) (UniProt P05091); assay: qHTS for Inhibitors of the Aldehyde Dehydrogenase Family (ALDH2) Primary screen (AID 2061308);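 further: plate controls were vehicle for no effect and reference inhibitor for full effect; nearly all actives have a fitted effect of over 55% in size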
[3] = biological target: Retinaldehyde dehydrogenase 3 (Homo sapiens) (UniProt P47895); assay: qHTS for Inhibitors of the Aldehyde Dehydrogenase Family (ALDH1A3) Primary screen (AID 2061315);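 further: plate controls were DMSO vehicle for no effect and reference inhibitor for full effect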
[4] = BET inhibitor-based combinations targeting novel dependencies in MECOM-rearranged (r) AML: SET-2 cell line (AID 2202231); conditions: SET-2 AML cells viability, CellTiter-Glo luminescence, 48 h; viability: hits give low values, concentration not given here; further: nearly all actives have a fitted effect of over 35% in size; further: potency means the concentration at half of the fitted maximal effect;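 on viability: plate controls were DMSO treated cells for no effect and wells without cells for full effect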
Procedure, shortened: (§1)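 Each compound was tested at eleven concentrations on cells seeded at 500/well. After two days' incubation, ATP-based luminescence reported viability; responses relative to DMSO and blank wells yielded AUC and cell-line-centred Z-AUC.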

[5] = BET inhibitor-based combinations targeting novel dependencies in MECOM-rearranged (r) AML: OCI-AML3 cell line (AID 2202232); conditions: Potency: OCI-AML3 viability; further: nearly all actives have a fitted effect of over 35% in size; further: potency means the concentration at half of the fitted maximal effect
Procedure, shortened: as §1

[6] = BET inhibitor-based combinations targeting novel dependencies in MECOM-rearranged (r) AML: MV-4-11 cell line (AID 2202233); further: nearly all actives have a fitted effect of over 45% in size; further: potency means the concentration at half of the fitted maximal effect
Procedure, shortened: (§2)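 First, 500 cells per well were seeded; next, drugs were pinned as 11-point doses; then plates sat 48 hr in the incubator; finally CellTiter-Glo was added and luminescence read, with AUC and Z-AUC computed.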

[7] = BET inhibitor-based combinations targeting novel dependencies in MECOM-rearranged (r) AML: HNT-34 cell line (AID 2202234); further: nearly all actives have a fitted effect of over 35% in size; further: potency means the concentration at half of the fitted maximal effect
Procedure, shortened: as §2

[8] = BET inhibitor-based combinations targeting novel dependencies in MECOM-rearranged (r) AML: UCSD-AML1 cell line (AID 2202235); further: potency means the concentration at half of the fitted maximal effect; nearly all actives have a fitted effect of over 40% in size
Procedure, shortened: as §2

[9] = BET inhibitor-based combinations targeting novel dependencies in MECOM-rearranged (r) AML: AML-191 cell line (AID 2202236; further: nearly all actives have a fitted effect of over 35% in size; further: potency means the concentration at half of the fitted maximal effect)
Procedure, shortened: as §1

[10] = BET inhibitor-based combinations targeting novel dependencies in MECOM-rearranged (r) AML: AML-194 cell line (AID 2202237; further: nearly all actives have a fitted effect of over 40% in size; further: potency means the concentration at half of the fitted maximal effect)
Procedure, shortened: as §1

Cc1nc([C@](C)(O)CO)sc1-c1cnc(N)c(O[C@H](C)c2cc(F)ccc2-n2nccn2)c1
inactive: activation [1] -10.7% | Potency [2] | Potency [3]
active: Potency [4] 10.5 µM | Potency [5] 0.742 µM | Potency [6] 6.61 µM | Potency [7] 11.8 µM | Potency [8] 1.32 µM | Potency [9] 0.833 µM | Potency [10] 1.18 µM

Cc1cn2cc(C(=O)N(C)CCO)cc(N[C@@H]3CCOc4cccc(C)c43)c2n1
inactive: activation [1] -18% and -4.46% | Potency [2] | Potency [3] | viability [4] 112% | Potency [5] | Potency [6] | Potency [7] | Potency [9] | Potency [10]

COc1cc2nc(-c3cc(F)ccc3O)nc(N[C@@H]3CNC[C@H]3C(C)(C)O)c2cc1OC
active: Potency [1] 21.3 µM | Potency [4] 6.61 µM | Potency [5] 7.42 µM | Potency [6] 0.0066 µM | Potency [7] 4.68 µM | Potency [9] 5.25 µM | Potency [10] 6.61 µM
inactive: Potency [2] | Potency [3]

CN1CCN(C2CCN(C(=O)Nc3cc(Oc4ccc(NC(=O)C5(C(=O)Nc6ccc(F)cc6)CC5)c(F)c4)ccn3)CC2)CC1
active: Potency [1] 26.9 µM | Potency [4] 20.9 µM | Potency [5] 23.5 µM | Potency [6] 0.296 µM | Potency [7] 3.72 µM | Potency [8] 7.42 µM | Potency [9] 18.6 µM | Potency [10] 11.8 µM
inactive: Potency [2] | Potency [3]

COc1cc(Nc2c(C#N)cnc3cc(OCCCN4CCN(C)CC4)c(OC)cc23)c(Cl)cc1Cl
inactive: Potency [2] | Potency [3]
active: Potency [1] 30.9 µM and 23.9 µM | Potency [4] 16.6 µM | Potency [5] 6.61 µM | Potency [6] 3.32 µM | Potency [7] 0.59 µM | Potency [8] 8.33 µM | Potency [10] 7.42 µM
